The record followed here is publication PMC9911399, “Two distinct binding modes provide the RNA-binding protein RbFox with extraordinary sequence specificity”.

Changes are numbered by the printed parent chain; changes in the protein carry UniProt numbers. Whole data set: some 16,000 sequences, median “ka relative to ugcaugu” near 0.0091, cut for the highest 2% near 0.032. The sample as a whole holds a higher share of the highest values than the screen did.

Sequences and labels used below:
T1: RBFOX1 RRM (Homo sapiens, UniProt Q9NWB1 109-208)
T1 sequence: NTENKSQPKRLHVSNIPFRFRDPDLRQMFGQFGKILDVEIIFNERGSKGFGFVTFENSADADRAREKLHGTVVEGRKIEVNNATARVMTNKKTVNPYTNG

B1: UCUCAAG (DNA:RNA)
RNA: GGGAGACCGGAAUUCAGAUUGUCCUCUCAAGUUAAAUCCCGUCGUAGCCACCA
DNA 1: CAATCTGAATTCCGGTCTCCC
DNA 2: TGGTGGCTACGACGGGATT
B2: UCUUGAA (DNA:RNA)
RNA: B1 RNA with C28U, A29G, G31A
DNA 1: CAATCTGAATTCCGGTCTCCC
DNA 2: TGGTGGCTACGACGGGATT
B3: CUGUACU (DNA:RNA)
RNA: B1 RNA with U25C, C26U, U27G, C28U, A30C, G31U
DNA 1: CAATCTGAATTCCGGTCTCCC
DNA 2: TGGTGGCTACGACGGGATT
B4: UAUUACG (DNA:RNA)
RNA: B1 RNA with C26A, C28U, A30C
DNA 1: CAATCTGAATTCCGGTCTCCC
DNA 2: TGGTGGCTACGACGGGATT
B5: ACCUGUG (DNA:RNA)
RNA: B1 RNA with U25A, U27C, C28U, A29G, A30U
DNA 1: CAATCTGAATTCCGGTCTCCC
DNA 2: TGGTGGCTACGACGGGATT
B6: GAUAUAG (DNA:RNA)
RNA: B1 RNA with U25G, C26A, C28A, A29U
DNA 1: CAATCTGAATTCCGGTCTCCC
DNA 2: TGGTGGCTACGACGGGATT
B7: CUUAACU (DNA:RNA)
RNA: B1 RNA with U25C, C26U, C28A, A30C, G31U
DNA 1: CAATCTGAATTCCGGTCTCCC
DNA 2: TGGTGGCTACGACGGGATT
B8: AAGGGCU (DNA:RNA)
RNA: GGGAGACCGGAAUUCAGAUUGUCCAAGGGCUUUAAAUCCCGUCGUAGCCACCA
DNA 1: CAATCTGAATTCCGGTCTCCC
DNA 2: TGGTGGCTACGACGGGATT
B9: UUAAAUG (DNA:RNA)
RNA: B1 RNA with C26U, U27A, C28A, A30U
DNA 1: CAATCTGAATTCCGGTCTCCC
DNA 2: TGGTGGCTACGACGGGATT
B10: UUGAAUG (DNA:RNA)
RNA: B1 RNA with C26U, U27G, C28A, A30U
DNA 1: CAATCTGAATTCCGGTCTCCC
DNA 2: TGGTGGCTACGACGGGATT
B11: UUGAAUC (DNA:RNA)
RNA: B1 RNA with C26U, U27G, C28A, A30U, G31C
DNA 1: CAATCTGAATTCCGGTCTCCC
DNA 2: TGGTGGCTACGACGGGATT
B12: GCUUGAU (DNA:RNA)
RNA: B1 RNA with U25G, C28U, A29G, G31U
DNA 1: CAATCTGAATTCCGGTCTCCC
DNA 2: TGGTGGCTACGACGGGATT
B13: UACUGGA (DNA:RNA)
RNA: B8 RNA with A25U, G27C, G28U, C30G, U31A
DNA 1: CAATCTGAATTCCGGTCTCCC
DNA 2: TGGTGGCTACGACGGGATT
B14: UCGUGAG (DNA:RNA)
RNA: B1 RNA with U27G, C28U, A29G
DNA 1: CAATCTGAATTCCGGTCTCCC
DNA 2: TGGTGGCTACGACGGGATT
B15: UGUGGCC (DNA:RNA)
RNA: B8 RNA with A25U, A26G, G27U, U31C
DNA 1: CAATCTGAATTCCGGTCTCCC
DNA 2: TGGTGGCTACGACGGGATT
B16: UGGCCGA (DNA:RNA)
RNA: B1 RNA with C26G, U27G, A29C, A30G, G31A
DNA 1: CAATCTGAATTCCGGTCTCCC
DNA 2: TGGTGGCTACGACGGGATT
B17: UGGCCUC (DNA:RNA)
RNA: B1 RNA with C26G, U27G, A29C, A30U, G31C
DNA 1: CAATCTGAATTCCGGTCTCCC
DNA 2: TGGTGGCTACGACGGGATT
B18: UGGCCGC (DNA:RNA)
RNA: B1 RNA with C26G, U27G, A29C, A30G, G31C
DNA 1: CAATCTGAATTCCGGTCTCCC
DNA 2: TGGTGGCTACGACGGGATT
B19: UGGCCUG (DNA:RNA)
RNA: B1 RNA with C26G, U27G, A29C, A30U
DNA 1: CAATCTGAATTCCGGTCTCCC
DNA 2: TGGTGGCTACGACGGGATT
B20: UGGCCGG (DNA:RNA)
RNA: B1 RNA with C26G, U27G, A29C, A30G
DNA 1: CAATCTGAATTCCGGTCTCCC
DNA 2: TGGTGGCTACGACGGGATT
B21: UGCGGUG (DNA:RNA)
RNA: B8 RNA with A25U, A26G, G27C, C30U, U31G
DNA 1: CAATCTGAATTCCGGTCTCCC
DNA 2: TGGTGGCTACGACGGGATT
B22: CAUGUGG (DNA:RNA)
RNA: B8 RNA with A25C, G27U, G29U, C30G, U31G
DNA 1: CAATCTGAATTCCGGTCTCCC
DNA 2: TGGTGGCTACGACGGGATT
B23: GCUACAC (DNA:RNA)
RNA: B1 RNA with U25G, C28A, A29C, G31C
DNA 1: CAATCTGAATTCCGGTCTCCC
DNA 2: TGGTGGCTACGACGGGATT
B24: CAAUAAC (DNA:RNA)
RNA: B1 RNA with U25C, C26A, U27A, C28U, G31C
DNA 1: CAATCTGAATTCCGGTCTCCC
DNA 2: TGGTGGCTACGACGGGATT
B25: CGAGGGG (DNA:RNA)
RNA: B8 RNA with A25C, A26G, G27A, C30G, U31G
DNA 1: CAATCTGAATTCCGGTCTCCC
DNA 2: TGGTGGCTACGACGGGATT
B26: AAUAUAG (DNA:RNA)
RNA: B1 RNA with U25A, C26A, C28A, A29U
DNA 1: CAATCTGAATTCCGGTCTCCC
DNA 2: TGGTGGCTACGACGGGATT
B27: GCUGCUA (DNA:RNA)
RNA: B1 RNA with U25G, C28G, A29C, A30U, G31A
DNA 1: CAATCTGAATTCCGGTCTCCC
DNA 2: TGGTGGCTACGACGGGATT
B28: UGAGUCU (DNA:RNA)
RNA: B8 RNA with A25U, A26G, G27A, G29U
DNA 1: CAATCTGAATTCCGGTCTCCC
DNA 2: TGGTGGCTACGACGGGATT
B29: UGGAUGG (DNA:RNA)
RNA: B1 RNA with C26G, U27G, C28A, A29U, A30G
DNA 1: CAATCTGAATTCCGGTCTCCC
DNA 2: TGGTGGCTACGACGGGATT
B30: UGCUGGA (DNA:RNA)
RNA: B8 RNA with A25U, A26G, G27C, G28U, C30G, U31A
DNA 1: CAATCTGAATTCCGGTCTCCC
DNA 2: TGGTGGCTACGACGGGATT
B31: UGGAUUC (DNA:RNA)
RNA: B8 RNA with A25U, A26G, G28A, G29U, C30U, U31C
DNA 1: CAATCTGAATTCCGGTCTCCC
DNA 2: TGGTGGCTACGACGGGATT
B32: UGGAAUC (DNA:RNA)
RNA: B1 RNA with C26G, U27G, C28A, A30U, G31C
DNA 1: CAATCTGAATTCCGGTCTCCC
DNA 2: TGGTGGCTACGACGGGATT
B33: UCCUGGA (DNA:RNA)
RNA: B1 RNA with U27C, C28U, A29G, A30G, G31A
DNA 1: CAATCTGAATTCCGGTCTCCC
DNA 2: TGGTGGCTACGACGGGATT
B34: UGGAUGC (DNA:RNA)
RNA: B8 RNA with A25U, A26G, G28A, G29U, C30G, U31C
DNA 1: CAATCTGAATTCCGGTCTCCC
DNA 2: TGGTGGCTACGACGGGATT
B35: UGGAGUC (DNA:RNA)
RNA: B8 RNA with A25U, A26G, G28A, C30U, U31C
DNA 1: CAATCTGAATTCCGGTCTCCC
DNA 2: TGGTGGCTACGACGGGATT
B36: UGGAUUG (DNA:RNA)
RNA: B1 RNA with C26G, U27G, C28A, A29U, A30U
DNA 1: CAATCTGAATTCCGGTCTCCC
DNA 2: TGGTGGCTACGACGGGATT
B37: UGGAGGC (DNA:RNA)
RNA: B8 RNA with A25U, A26G, G28A, C30G, U31C
DNA 1: CAATCTGAATTCCGGTCTCCC
DNA 2: TGGTGGCTACGACGGGATT
B38: UGGAUGA (DNA:RNA)
RNA: B8 RNA with A25U, A26G, G28A, G29U, C30G, U31A
DNA 1: CAATCTGAATTCCGGTCTCCC
DNA 2: TGGTGGCTACGACGGGATT
B39: UGAUGGA (DNA:RNA)
RNA: B8 RNA with A25U, A26G, G27A, G28U, C30G, U31A
DNA 1: CAATCTGAATTCCGGTCTCCC
DNA 2: TGGTGGCTACGACGGGATT

The assay concerns the target T1, RBFOX1 RRM. As to the kind of experiment: EMSA; HiTS-Eq, 1 nM pool, 10 min; buffer printed only for the single-RNA assays: 10 mM Tris pH 7.5, 150 mM NaCl, 3.4 mM EDTA, 0.001% NP-40, 30 C. Particulars: tags: His6 N-terminal (pET28a); label: 5' 32P. Put shortly: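 Purified RbFox RRM (wild type or mutant) was equilibrated for 10 min in 50 µL with 1 nM of a 5′-radiolabelled pool of RNA with 7 randomized nucleotides, its flanks annealed to DNA oligonucleotides, across increasing protein concentrations. Free RNA was separated by 8% native PAGE, excised, reverse-transcribed, PCR-barcoded and sequenced on an Illumina HiSeq 2500. Relative association constants came from read-count changes of each variant against the control reaction, normalised to the cognate motif.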
(Mobility shift assays separate free from complexed probe on a gel.)
As for B1, the binding signal is 0.00583 KA relative to UGCAUGU. Next, B2: 0.0145 KA relative to UGCAUGU; B3: 0.00801 KA relative to UGCAUGU; B4: 0.0123 KA relative to UGCAUGU.

On to B5, for which the binding signal was 0.00788 KA relative to UGCAUGU.

Regarding B6, the binding signal is 0.0101 KA relative to UGCAUGU. Turning to B7, the binding signal is 0.0019 KA relative to UGCAUGU. To B8 belongs 0.0102 KA relative to UGCAUGU. Take B9: the binding signal was 0.0123 KA relative to UGCAUGU. Next, B10: 0.037 KA relative to UGCAUGU; B11: 0.0179 KA relative to UGCAUGU; B12: 0.0264 KA relative to UGCAUGU. To B13 belongs 0.00358 KA relative to UGCAUGU; to B14, 0.00953 KA relative to UGCAUGU.

Turning to B15, the binding signal is 0.0234 KA relative to UGCAUGU.

In the case of B16, the binding signal is 0.0244 KA relative to UGCAUGU. As for B17, the binding signal is 0.0279 KA relative to UGCAUGU. To B18 belongs 0.0225 KA relative to UGCAUGU. For the molecule B19, the binding signal was 0.0426 KA relative to UGCAUGU.

Turning to B20, the binding signal is 0.0318 KA relative to UGCAUGU.

Consider B21, for which the binding signal was 0.0288 KA relative to UGCAUGU.

Take B22: the binding signal was 0.00494 KA relative to UGCAUGU. Next, B23: 0.00819 KA relative to UGCAUGU; B24: 0.00247 KA relative to UGCAUGU. For B25, the binding signal was 0.00639 KA relative to UGCAUGU. In the case of B26, the binding signal was 0.00237 KA relative to UGCAUGU. To B27 belongs 0.0167 KA relative to UGCAUGU; to B28, 0.0175 KA relative to UGCAUGU; to B29, 0.0304 KA relative to UGCAUGU. In the case of B30, the binding signal was 0.0106 KA relative to UGCAUGU. On to B31, for which the binding signal is 0.0192 KA relative to UGCAUGU. Next, B32: 0.0233 KA relative to UGCAUGU; B33: 0.00715 KA relative to UGCAUGU; B34: 0.0582 KA relative to UGCAUGU.

For the molecule B35, the binding signal is 0.0349 KA relative to UGCAUGU. To B36 belongs 0.0448 KA relative to UGCAUGU; to B37, 0.0186 KA relative to UGCAUGU. Next, B38: 0.0437 KA relative to UGCAUGU; B39: 0.00526 KA relative to UGCAUGU.
